The record followed here is ChEMBL document CHEMBL4513146, “CO-ADD screening of Karazin Kharkiv National University (Ukraine) compounds”.

Results with a measured potency or affinity are listed apart.

In experiment [1] the test system is Staphylococcus aureus. The settings on record: Concentration 32 ug.mL-1;; ASSAY_TEST Inhibition of Bacterial Growth; detection method Absorption (OD600); MEDIA CAMHB; plate type 384well; NBS; CORNING #3640; time 18 hr.
Experiment [2] has as its system Escherichia coli. The settings on record: Concentration 32 ug.mL-1;; ASSAY_TEST Inhibition of Bacterial Growth; detection method Absorption (OD600); MEDIA CAMHB; plate type 384well; NBS; CORNING #3640; time 18 hr.

Regarding `O=C(CSc1nnc2c3cc(-c4ccc(F)cc4)nn3ccn12)NCc1ccccc1`, the Inhibition (commonly the change of the read-out against control, counted positive when it falls) in experiment [1] was -2.17%; in experiment [2], -6.24%.

On to `CC(=O)c1ccc(NC(=O)Cn2nc3ccc(Sc4ccccc4)nn3c2=O)cc1`, for which the Inhibition is 5.54% in experiment [1] and -7.82% in experiment [2].

With `Cc1ccc(C)c(CSc2nnc3c(=O)n(-c4ccc(Br)cc4)ccn23)c1`, the Inhibition in experiment [1] is recorded as 3.9%; in experiment [2] it was -0.75%.

`CCOc1ccccc1NC(=O)Cn1nc2c(Sc3cccc(C)c3)nccn2c1=O`: the Inhibition in experiment [1] was 3.15%; in experiment [2], -1.9%.

Consider `COc1ccccc1NC(=O)Cn1nc2c3cc(-c4ccc(Cl)cc4)nn3ccn2c1=O`, for which the results for the Inhibition in experiment [1] and in experiment [2] were 5.68% and -3.99%, respectively.

`O=C(CSc1nnc2c3cc(-c4ccc(F)cc4)nn3ccn12)Nc1ccccc1C(F)(F)F`: the Inhibition in experiment [1] is listed as -6.75%; in experiment [2], -13.58%.

As for `O=C(Cn1nc2c(Oc3ccccc3)nccn2c1=O)Nc1ccc(F)cc1Cl`, the Inhibition in experiment [1] was 2.27%; in experiment [2], -4.59%.

`CCCCNC(=O)Cn1nc2n(Cc3ccco3)c(=O)c3sccc3n2c1=O`: the Inhibition in experiment [1] is 2.23%; in experiment [2] it was -5.07%.

As to `Cn1c(=O)c2ccc(C(=O)NC3CCCCC3)cc2n2c(=O)n(CC#N)nc12`, the results for the Inhibition in experiment [1] and in experiment [2] were 10.61% and 1.2%, respectively.

In the case of `COc1ccc(-c2cc3c4nnc(CCC(=O)N5CCN(c6ccccc6F)CC5)n4ccn3n2)cc1`, the Inhibition in experiment [1] is 13.19%; in experiment [2], 1.66%.

For `C=Cc1ccc(CN(c2ccc(F)cc2)S(=O)(=O)c2ccc3nnc(C)n3c2)cc1`, the Inhibition in experiment [1] is -1.19%; in experiment [2], -7.93%.

With `COc1ccc(NC(=O)Cn2nc3c(N4CCCC4)nccn3c2=O)cc1Cl`, the Inhibition was 12.62% in experiment [1] and -0.96% in experiment [2].

In the case of `O=C(Cn1nc2c3sc(N4CCCC4)nc3ncn2c1=O)Nc1cccc(Br)c1`, the figures for the Inhibition in experiment [1] and in experiment [2] were 14.01% and 2.84%, respectively.

On to `O=C(Cn1nc2c(SCc3ccc(Cl)cc3)nccn2c1=O)N1CCN(c2ccccc2)CC1`, for which the Inhibition in experiment [1] was -0.6%; in experiment [2], -2.68%.

Consider `CCOc1ccc(-n2ccn3c(SCC(=O)Nc4ccc(CC)cc4)nnc3c2=O)cc1`, for which the values for the Inhibition in experiment [1] and in experiment [2] were 18.59% and -0.7%, respectively.

Regarding `O=C(Cn1nc2c3cc(-c4ccccc4)nn3ccn2c1=O)N1CCCc2ccccc21`, the values for the Inhibition in experiment [1] and in experiment [2] were 4.94% and 2.28%, respectively.

For the compound `CCOc1ccc(N(Cc2ccccc2)S(=O)(=O)c2ccc3nncn3c2)cc1`, the values for the Inhibition in experiment [1] and in experiment [2] were -0.89% and -1.41%, respectively.

For `COc1ccccc1NC(=O)Cn1nc2c3cc(-c4ccc(C)c(C)c4)nn3ccn2c1=O`, the Inhibition in experiment [1] was found to be 6.99%; in experiment [2] it was 2.41%.

On to `CCc1ccccc1Sc1nccn2c(=O)n(CC(=O)Nc3cc(Cl)c(OC)cc3OC)nc12`, for which the Inhibition in experiment [1] was -16.84%; in experiment [2], -7.56%.

`CCCN(C)c1nccn2c(=O)n(CC(=O)Nc3ccc(C#N)cc3)nc12`: the Inhibition is recorded as 14.04% in experiment [1] and -2.47% in experiment [2].

For the compound `Cc1ccc(Oc2nccn3c(=O)n(CC(=O)NCc4cccs4)nc23)cc1`, the Inhibition in experiment [1] was 11.07%; in experiment [2], 1.37%.

`O=C(Cn1nc2c(Oc3ccccc3)nccn2c1=O)Nc1ccccc1Cl`: the Inhibition is given as 6.14% in experiment [1] and -6.19% in experiment [2].

For `COc1ccc(CCn2c(=O)c3sccc3n3c(=O)n(Cc4c(F)cccc4Cl)nc23)cc1OC`, the results for the Inhibition in experiment [1] and in experiment [2] were -2.47% and -5.54%, respectively.

With `CCOc1ccc(-n2ccn3c(SCC(=O)Nc4cccc(CC)c4)nnc3c2=O)cc1`, the values for the Inhibition in experiment [1] and in experiment [2] were -2.86% and -8.29%, respectively.

Take `O=C(Cn1nc2c3cc(-c4ccc(F)cc4)nn3ccn2c1=O)Nc1ccccc1`: the results for the Inhibition in experiment [1] and in experiment [2] were -11.01% and -1.34%, respectively.

For `O=C(Cn1nc2ccc(SCc3ccc(Cl)cc3)nn2c1=O)Nc1ccccc1`, the results for the Inhibition in experiment [1] and in experiment [2] were 5.05% and -4.3%, respectively.

For `CCc1nnc2c(S(=O)(=O)N(Cc3cc(F)cc(F)c3)c3ccccc3)cccn12`, the Inhibition in experiment [1] was 7.38%; in experiment [2], -4.8%.

In the case of `Cc1cc(C)cc(NC(=O)Cn2nc3c(Sc4cccc(C)c4)nc4ccccc4n3c2=O)c1`, the Inhibition in experiment [1] is given as 1.17%; in experiment [2], 2.96%.

In the case of `CCCCOc1ccc(-c2cc3c4nnc(SCC(=O)Nc5cccc(C(C)=O)c5)n4ccn3n2)cc1`, the Inhibition in experiment [1] is given as 1.68%; in experiment [2], 1.11%.

Take `COc1ccc(NC(=O)c2ccc3nn(CC(=O)N4CCN(c5ccccc5)CC4)c(=O)n3c2)cc1`: the Inhibition is reported as 2.28% in experiment [1] and -9.19% in experiment [2].

For `Cn1c(=O)c2ccc(C(=O)NC3CCCC3)cc2n2c(SCc3c(F)cccc3Cl)nnc12`, the results for the Inhibition in experiment [1] and in experiment [2] were 12.53% and 0.61%, respectively.

On to `O=C(Cn1nc2c(SC3CCCCC3)nccn2c1=O)Nc1ccc(Br)cc1`, for which the results for the Inhibition in experiment [1] and in experiment [2] were 7.56% and -4.82%, respectively.

For the compound `CSc1cccc(NC(=O)Cn2nc3c(N4CCCC(C)C4)nccn3c2=O)c1` (stereo unspecified), the Inhibition is -21.6% in experiment [1] and -14.98% in experiment [2].
